Data: PubChem BioAssay

Assays:
[1] = system: Botulinum neurotoxin type F light chain protease (Clostridium botulinum); assay: Botulinum neurotoxin type F light chain protease inhibition, multiplex microsphere flow cytometry, validation set (AID 588459); details: multiplex microsphere protease substrate cleavage assay, at 10 µM, hits give high values
[2] = molecular target: Botulinum neurotoxin type A (Clostridium botulinum) (UniProt P0DPI0); assay: BoNT/A light chain protease inhibitors, biochemical, multiplex microsphere flow cytometry, validation set (AID 588460); details: at 10 µM, hits give high values
Botulinum neurotoxin type A (Clostridium botulinum), sequence (P0DPI0 whole entry, looked up): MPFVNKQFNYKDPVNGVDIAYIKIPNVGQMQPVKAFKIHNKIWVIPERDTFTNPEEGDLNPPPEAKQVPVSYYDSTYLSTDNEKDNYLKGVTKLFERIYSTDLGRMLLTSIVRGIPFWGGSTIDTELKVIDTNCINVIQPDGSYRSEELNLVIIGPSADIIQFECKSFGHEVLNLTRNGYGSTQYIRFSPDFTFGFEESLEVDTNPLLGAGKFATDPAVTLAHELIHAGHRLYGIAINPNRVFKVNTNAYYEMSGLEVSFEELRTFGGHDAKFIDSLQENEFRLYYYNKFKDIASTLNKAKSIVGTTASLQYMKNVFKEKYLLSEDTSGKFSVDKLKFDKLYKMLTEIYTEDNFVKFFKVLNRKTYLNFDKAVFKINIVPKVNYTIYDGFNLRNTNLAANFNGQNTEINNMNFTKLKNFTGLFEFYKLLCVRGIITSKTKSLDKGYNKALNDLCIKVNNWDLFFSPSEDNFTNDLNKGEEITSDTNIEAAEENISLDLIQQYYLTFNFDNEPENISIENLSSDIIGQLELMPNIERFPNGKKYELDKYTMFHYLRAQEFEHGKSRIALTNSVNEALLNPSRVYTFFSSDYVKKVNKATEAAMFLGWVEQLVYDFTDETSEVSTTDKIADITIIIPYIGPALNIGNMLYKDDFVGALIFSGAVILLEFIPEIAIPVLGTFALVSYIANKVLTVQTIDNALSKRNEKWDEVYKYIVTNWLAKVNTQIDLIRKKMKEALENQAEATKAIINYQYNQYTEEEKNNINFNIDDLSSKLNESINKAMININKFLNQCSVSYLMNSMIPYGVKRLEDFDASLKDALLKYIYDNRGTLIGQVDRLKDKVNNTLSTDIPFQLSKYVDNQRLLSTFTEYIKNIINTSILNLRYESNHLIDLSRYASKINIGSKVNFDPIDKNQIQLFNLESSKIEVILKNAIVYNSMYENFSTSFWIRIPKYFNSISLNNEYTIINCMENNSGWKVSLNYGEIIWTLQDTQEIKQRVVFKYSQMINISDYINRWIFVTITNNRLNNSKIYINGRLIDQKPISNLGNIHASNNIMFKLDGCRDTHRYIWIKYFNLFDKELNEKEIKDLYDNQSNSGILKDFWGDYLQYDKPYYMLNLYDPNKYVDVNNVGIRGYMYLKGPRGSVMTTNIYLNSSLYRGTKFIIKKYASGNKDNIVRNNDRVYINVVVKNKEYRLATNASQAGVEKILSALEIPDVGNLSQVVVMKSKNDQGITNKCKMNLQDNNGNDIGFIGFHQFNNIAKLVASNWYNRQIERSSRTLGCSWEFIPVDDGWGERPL

[3] = molecular target: Lethal factor (Bacillus anthracis) (UniProt P15917); assay: Lethal factor protease inhibitors, Bacillus anthracis, multiplex microsphere cleavage assay, validation set (AID 588461); details: flow cytometry, at 10 µM, hits give high values
Lethal factor (Bacillus anthracis), sequence (P15917 whole entry, looked up): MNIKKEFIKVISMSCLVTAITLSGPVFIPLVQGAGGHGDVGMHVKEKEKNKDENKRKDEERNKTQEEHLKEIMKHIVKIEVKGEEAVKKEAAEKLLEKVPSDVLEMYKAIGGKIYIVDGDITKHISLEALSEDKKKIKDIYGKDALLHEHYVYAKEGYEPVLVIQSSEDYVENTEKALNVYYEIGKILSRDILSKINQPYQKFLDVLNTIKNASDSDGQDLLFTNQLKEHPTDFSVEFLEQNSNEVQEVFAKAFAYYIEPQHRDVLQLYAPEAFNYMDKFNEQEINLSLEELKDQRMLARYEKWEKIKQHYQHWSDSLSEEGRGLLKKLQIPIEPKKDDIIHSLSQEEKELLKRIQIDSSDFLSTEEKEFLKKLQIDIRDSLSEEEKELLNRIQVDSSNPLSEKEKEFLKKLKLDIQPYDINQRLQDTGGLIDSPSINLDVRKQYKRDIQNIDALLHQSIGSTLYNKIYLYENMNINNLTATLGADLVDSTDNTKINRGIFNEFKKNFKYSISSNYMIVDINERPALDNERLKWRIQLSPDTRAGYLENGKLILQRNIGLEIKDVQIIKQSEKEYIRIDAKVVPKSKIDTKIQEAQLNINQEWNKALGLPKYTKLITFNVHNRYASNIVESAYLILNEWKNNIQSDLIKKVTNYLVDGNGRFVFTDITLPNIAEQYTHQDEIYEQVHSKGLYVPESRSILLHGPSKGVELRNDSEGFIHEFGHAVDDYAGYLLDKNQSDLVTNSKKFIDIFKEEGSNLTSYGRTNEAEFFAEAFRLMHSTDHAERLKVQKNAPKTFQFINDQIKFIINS

Measured: inhibition

Cn1c(=O)c2nc3ccccc3nc2n(C)c1=O
inactive: [1] -0.9% | [2] 0.5% | [3] -5.4%

COc1ccc(C)cc1S(=O)(=O)Nc1ccc(F)cc1
inactive: [1] 1.1% | [2] -0.3% | [3] 0.5%

COc1ccc(-c2coc3cc(O)cc(O)c3c2=O)cc1
inactive: [1] 0.3% | [2] -0.7% | [3] 0.1%

COCCNC(=O)CSc1ccc(Cl)cc1
inactive: [1] 1.8% | [2] 0.7% | [3] 1.4%

CCc1ccc(/C=C2\Oc3cc(OC(=O)N4CCOCC4)ccc3C2=O)cc1
inactive: [1] 0.7% | [2] -0.2% | [3] 0.7%

CC(=O)NC(NC(=S)N1CCCCCC1)C(Cl)(Cl)Cl (centres undefined)
inactive: [1] -2.7% | [2] -2.4% | [3] 5.4%

Cc1[nH]c2ccccc2c1C(=O)C(=O)NCc1ccco1
inactive: [1] 0.1% | [2] -0.7% | [3] -5.5%

COc1cc(C(=O)OCCCN(C)C)cc(OC)c1OC
inactive: [1] -0.2% | [2] -0.5% | [3] 1.8%

CCCC(=O)O[C@]1(C(=O)COC(C)=O)CC[C@H]2[C@@H]3C[C@H](F)C4=CC(=O)C=C[C@]4(C)[C@@]3(F)[C@@H](O)C[C@@]21C
inactive: [1] -1.4% | [2] 0.4% | [3] -0.6%

COc1cc2c(cc1OC)C1(CCCCC1)CN(C)C2
inactive: [1] 1.7% | [2] -1.2% | [3] -1.7%

Nc1nc(Cl)nc2c1ncn2[C@H]1C[C@H](O)[C@@H](CO)O1
inactive: [1] -8.7% | [2] -2.6% | [3] -19.4%

N/C(=N\OC(=O)c1cccc(Br)c1)c1ccncc1
inactive: [1] 0.8% | [2] 0.4% | [3] -3.1%

O=c1c2ccccc2nnn1Cc1cccc2ccccc12
inactive: [1] 0.5% | [2] 0.7% | [3] -9.5%

CC(C)(C)c1ccc(/C=C/C(=O)N2CCCCC2)cc1
inactive: [1] -0.4% | [2] -1.5% | [3] 4.7%

Cc1cc(C(=O)Nc2ccccc2C(=O)N2CCCCC2)ccc1[N+](=O)[O-]
inactive: [1] 2.8% | [2] 2.4% | [3] -0.1%

O=C(O)/C=C/c1ccc(O)c(O)c1
inactive: [1] -0.3% | [2] -0.4% | [3] -1.7%

CC1=NN(C(=O)c2ccc(Br)cc2)C(O)(c2ccccc2)C1 (centres undefined)
inactive: [1] -2.9% | [2] -0.4% | [3] 4.5%

COc1ccc(C2NC(=O)c3ccccc3O2)c(OC)c1OC (centres undefined)
inactive: [1] -2.1% | [2] -0.5% | [3] 2.9%

c1ccc(SSc2ccccc2)cc1
inactive: [1] 0.3% | [2] -1.5% | [3] -8.9%

O=C1N=c2ccccc2=C1c1[nH]c(=S)[nH]c1O
inactive: [1] 3.3% | [2] -0.7% | [3] 7%

O=C(NC(=S)Nc1ccc(N2CCN(C(=O)c3ccccc3)CC2)cc1)c1cccs1
inactive: [1] -8.9% | [2] -3.2% | [3] -10.5%

CCCCN1C[C@H](O)[C@@H](O)[C@H](O)[C@H]1CO
inactive: [1] 1.9% | [2] -1% | [3] 0.7%

NS(=O)(=O)c1cc2c(cc1Cl)NC(C1C[C@H]3C=C[C@@H]1C3)NS2(=O)=O (some centres undefined)
inactive: [1] 1.4% | [2] 1% | [3] -3.2%

CCSC(SCC)[C@H](O)[C@@H](O)[C@H](O)[C@H](O)CO
inactive: [1] 3.3% | [2] -0.7% | [3] -1.5%

Cn1cc(CN(CCO)Cc2cccs2)c(-c2cccc(Cl)c2)n1
inactive: [1] 1.3% | [2] 1.3% | [3] -1.3%

CC(=O)[C@@]1(O)CC[C@H]2[C@@H]3CCC4=CC(=O)CC[C@]4(C)[C@H]3CC[C@@]21C
inactive: [1] 11.2% | [2] 0.4% | [3] -5.7%

CCC1(c2ccccc2)NC(=S)N(c2ccc(C)c(C)c2)N1 (centres undefined)
inactive: [1] 1% | [2] -0.8% | [3] -3%

C[C@]12CC[C@@H]3c4ccc(O)cc4CC[C@H]3[C@@H]1C[C@@H](O)[C@@H]2O[C@@H]1O[C@H](C(=O)O)[C@@H](O)[C@H](O)[C@H]1O
inactive: [1] -1.9% | [2] 0.2% | [3] -6.5%
